Reference: PubChem BioAssay
Unmarked numbers belong to inactive results. For some assays here: Results with a measured potency or affinity are listed apart. The source made the active and inactive calls. Unless noted, no rule for the calls is given here.

Tests used:
[1] = antimalarial activity against Dd2 strain (AID 2302;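 active = growth inhibition above 50% at the single 2 µM test dose, taken to imply half-maximal potency below 2 µM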;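 also: 0% = DMSO untreated growth and 100% = chloroquine plus artemisinin killed control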); conditions: P. falciparum Dd2 in RBCs, LDH growth readout, 72 h; at 2 µM; hits give high values
[2] = HepG2 cytotoxicity, primary screen, cytotoxicity control for P. falciparum antimalarial project, cell-based, ATP luminescence (AID 2303;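 active = inhibition above 50%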;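 also: 0% = DMSO wells and 100% = digitonin-killed cells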); conditions: HepG2 viability, 24-48 h, at 10 µM, hits give high values
[3] = target: L-lactate dehydrogenase (Plasmodium falciparum (isolate CDC / Honduras)) (UniProt Q27743); test: PfLDH activity inhibition – cell lysate, 3D7 strain, counter-screen for P. falciparum growth inhibition project (AID 2304);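 also: 0% = vehicle and 100% = reference inhibitor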; conditions: P. falciparum 3D7 crude extract, LDH APAD/NBT absorbance; at 2 µM; hits give high values
[4] = inhibition of 3D7 malaria parasite growth – strain 3D7 (AID 2306);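 also: 0% = DMSO wells and 100% = chloroquine plus artemisinin control wells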; conditions: P. falciparum 3D7 erythrocytic growth, LDH absorbance, 72 h; at 2 µM; hits give high values
[5] = target: Calcium-dependent protein kinase 1 (Plasmodium falciparum (isolate 3D7)) (UniProt P62344); test: PfCDPK1 kinase inhibitors, biochemical, TCAMS library (AID 1159585; cut-off not given, nearly all actives have IC50 up to about 0.98 µM;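 also: inhibitors leave more ATP so luminescence rises with inhibition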); conditions: recombinant PfCDPK1, Kinase-Glo ATP depletion luminescence
[6] = target: Plasmodium falciparum protein kinase 6 (PK6, PF3D7_1337100) (UniProt Q8IDW1); test: PfPK6 kinase inhibitors, biochemical, TCAMS library (AID 1159586); conditions: recombinant PfPK6, Kinase-Glo ATP depletion luminescence
[7] = target: Protein kinase 7 (PK7), Plasmodium falciparum 3D7 (PF3D7_0213400) (UniProt Q7YTF7); test: inhibition of Plasmodium PK7 catalytic activity – biochemical, TCAMS antimalarial set, Kinase-Glo luminescence (AID 1159587); conditions: recombinant PfPK7, Kinase-Glo ATP depletion luminescence
[8] = target: Calcium-dependent protein kinase 4 (Plasmodium falciparum (isolate 3D7)) (UniProt Q8IBS5); test: PfCDPK4 kinase inhibitors, biochemical, TCAMS library (AID 1159588; cut-off not given, nearly all actives have IC50 up to about 0.91 µM); conditions: recombinant PfCDPK4, Kinase-Glo ATP depletion luminescence
Sequence of Calcium-dependent protein kinase 4 (Plasmodium falciparum (isolate 3D7)) (Q8IBS5 whole entry, looked up): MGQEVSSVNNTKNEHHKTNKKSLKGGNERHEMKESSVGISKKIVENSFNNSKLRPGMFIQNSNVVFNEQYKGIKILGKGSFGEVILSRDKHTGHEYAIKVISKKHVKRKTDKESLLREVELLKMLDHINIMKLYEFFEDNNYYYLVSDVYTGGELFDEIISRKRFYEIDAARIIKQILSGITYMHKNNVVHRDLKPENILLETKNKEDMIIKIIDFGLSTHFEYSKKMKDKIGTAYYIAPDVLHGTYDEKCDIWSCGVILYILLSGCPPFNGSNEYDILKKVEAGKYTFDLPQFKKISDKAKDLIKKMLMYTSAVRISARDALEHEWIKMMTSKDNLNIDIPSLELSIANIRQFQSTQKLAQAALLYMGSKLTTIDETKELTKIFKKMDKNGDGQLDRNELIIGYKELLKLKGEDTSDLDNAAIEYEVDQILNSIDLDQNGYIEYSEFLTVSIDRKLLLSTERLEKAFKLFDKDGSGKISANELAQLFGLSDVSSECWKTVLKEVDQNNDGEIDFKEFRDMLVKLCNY

Sequence of L-lactate dehydrogenase (Plasmodium falciparum (isolate CDC / Honduras)) (Q27743 whole entry, looked up): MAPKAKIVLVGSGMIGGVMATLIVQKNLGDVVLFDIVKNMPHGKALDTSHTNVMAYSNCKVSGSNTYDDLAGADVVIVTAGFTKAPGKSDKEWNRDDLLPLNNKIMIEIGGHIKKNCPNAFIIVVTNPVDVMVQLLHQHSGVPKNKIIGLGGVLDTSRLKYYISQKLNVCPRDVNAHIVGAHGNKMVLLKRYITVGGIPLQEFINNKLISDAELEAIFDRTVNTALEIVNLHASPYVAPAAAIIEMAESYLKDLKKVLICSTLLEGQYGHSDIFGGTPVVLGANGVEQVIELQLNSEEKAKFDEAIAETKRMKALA
Sequence of Protein kinase 7 (PK7), Plasmodium falciparum 3D7 (PF3D7_0213400) (Q7YTF7 1-343): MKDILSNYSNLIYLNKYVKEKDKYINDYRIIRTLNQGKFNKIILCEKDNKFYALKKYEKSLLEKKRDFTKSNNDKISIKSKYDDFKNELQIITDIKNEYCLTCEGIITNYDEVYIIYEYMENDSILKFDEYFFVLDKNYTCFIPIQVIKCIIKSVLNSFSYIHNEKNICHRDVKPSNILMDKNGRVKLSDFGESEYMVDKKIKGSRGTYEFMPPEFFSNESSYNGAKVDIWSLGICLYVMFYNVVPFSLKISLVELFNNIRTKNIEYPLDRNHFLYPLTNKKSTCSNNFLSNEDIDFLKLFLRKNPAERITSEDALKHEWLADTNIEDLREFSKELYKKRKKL
Sequence of Plasmodium falciparum protein kinase 6 (PK6, PF3D7_1337100) (Q8IDW1 1-305): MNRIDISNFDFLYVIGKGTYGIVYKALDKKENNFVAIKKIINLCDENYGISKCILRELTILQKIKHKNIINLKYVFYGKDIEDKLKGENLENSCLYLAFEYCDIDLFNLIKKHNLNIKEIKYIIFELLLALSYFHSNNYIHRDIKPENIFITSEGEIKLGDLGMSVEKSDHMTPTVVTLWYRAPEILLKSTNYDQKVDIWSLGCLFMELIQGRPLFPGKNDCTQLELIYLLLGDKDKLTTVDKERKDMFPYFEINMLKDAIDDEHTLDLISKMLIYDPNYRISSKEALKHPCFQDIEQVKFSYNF
Sequence of Calcium-dependent protein kinase 1 (Plasmodium falciparum (isolate 3D7)) (P62344 whole entry, looked up): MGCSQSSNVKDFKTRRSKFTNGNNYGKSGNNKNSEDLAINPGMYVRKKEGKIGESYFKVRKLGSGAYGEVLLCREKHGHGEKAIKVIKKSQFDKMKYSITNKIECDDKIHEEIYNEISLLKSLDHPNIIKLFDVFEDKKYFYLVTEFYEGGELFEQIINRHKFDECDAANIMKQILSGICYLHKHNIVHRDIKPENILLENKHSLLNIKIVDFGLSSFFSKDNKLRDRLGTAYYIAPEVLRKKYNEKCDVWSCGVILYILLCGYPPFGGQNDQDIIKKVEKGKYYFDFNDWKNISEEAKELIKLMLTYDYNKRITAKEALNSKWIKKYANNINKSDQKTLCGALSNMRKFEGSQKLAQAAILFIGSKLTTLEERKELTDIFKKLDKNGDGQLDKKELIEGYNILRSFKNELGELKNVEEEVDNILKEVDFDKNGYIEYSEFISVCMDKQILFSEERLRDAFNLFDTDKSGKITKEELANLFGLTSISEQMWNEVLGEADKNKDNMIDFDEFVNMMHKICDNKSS

SMILES | growth inhibition [1] | inhibition [2] | inhibition [3] [%] | growth inhibition [4] | outcome [5] | outcome [6] | outcome [7] | outcome [8]
CN(C)Cc1cc2c(O)c(Cc3ccccc3)ccc2o1 | 69% (active) | 3% | -8 | 85% (active) | inactive | inactive | inactive | inactive
COc1ccc(C2c3cc(OC)c(OC)cc3C(=NO)C2C)cc1OC (configuration not stated) | 6% | 20% | -2 | 90% (active) | inactive | inactive | inactive | inactive
O=C(Nc1ccc(OC2CCN(Cc3ccsc3)C2)c(Cl)c1)c1ccc(F)cc1 (configuration not stated) | 73% (active) | -3% | -8 | 89% (active) | inactive | inactive | inactive | inactive
CCOC(=O)c1[nH]c(-c2ccccc2)nc1NC(=S)NC1CCCCC1 | 1% | 6% | 1 | 96% (active) | inactive | inactive | inactive | inactive
CCCCCCn1c(Sc2ccc(C#N)c([N+](=O)[O-])c2)nnc1-c1ccc(Cl)cc1 | 48% | 23% | 0 | 93% (active) | inactive | inactive | inactive | inactive
Cc1ccc(CN2CCN(c3cc4c(cc3Cl)CCN4C(=O)Cc3ccc(NC(=O)c4ccc(C(F)(F)F)cc4)cc3)CC2)cc1 | -8% | 15% | 4 | 88% (active) | inactive | inactive | inactive | inactive
Cc1cccc(C(=O)Nc2ccnc(N3CCC(N(C)Cc4cccc(C#N)c4)CC3)c2)c1 | 52% (active) | 5% | -2 | 101% (active) | inactive | inactive | inactive | inactive
Cc1ccc(Cn2ncc(NC3CCNCC3)c(Cl)c2=O)cc1NC(=O)Nc1ccc(-c2ccccc2)cc1 | 61% (active) | 18% | -2 | 99% (active) | inactive | inactive | inactive | inactive
COc1ccc(CNC(=O)Nc2cc3cc(-c4ccc(CN5CCCC5)cc4)ccc3n3c(C)nnc23)cc1 | 100% (active) | 100% (active) | -3 | 101% (active) | inactive | inactive | inactive | inactive
O=C(/C=C/c1ccc(Cl)c(Cl)c1)NCCCCCN1CCCN(C(=O)Nc2cccc(C(F)(F)F)c2)CC1 | -2% | 45% | 1 | 96% (active) | inactive | inactive | inactive | inactive
CN1CCN(c2ccc(Nc3ncc([N+](=O)[O-])c(Nc4ccccc4O)n3)cc2)CC1 | 97% (active) | 98% (active) | -3 | 100% (active) | inactive | inactive | inactive | inactive
NC(=O)C1CCN(Cc2cccc(-c3cccc(-c4nc5ccc(F)cc5[nH]4)c3)c2)CC1 | 7% | 15% | 3 | 100% (active) | inactive | inactive | inactive | inactive
CCNc1cc(C(=O)N[C@@H](Cc2ccccc2)[C@H](O)CNC2CCSCC2)cc(N2CCCC2=O)c1 | 98% (active) | 0% | -1 | 99% (active) | inactive | inactive | inactive | inactive
Cc1cccc(NC(=O)Nc2ccc(I)c(OCCN(C)C)c2)c1C | 17% | 13% | 1 | 96% (active) | inactive | inactive | inactive | inactive
CCN(CC)C(=NCCCCCCN=C(/N=C(\N)c1ccc(Cl)cc1)N(CC)CC)/N=C(\N)c1ccc(Cl)cc1 | 99% (active) | 1% | 1 | 97% (active) | inactive | inactive | inactive | inactive
Cc1cnc(-c2cccc(C(=O)NC3CCC(CCN4CCc5ccc(C#N)cc5CC4)CC3)c2)[nH]1 (configuration not stated) | 69% (active) | 23% | 1 | 100% (active) | inactive | inactive | inactive | inactive
Cc1cccc(C)c1CNc1nc(N2CCOCC2)cc2c(C)c(C)[nH]c12 | 64% (active) | 51% (active) | -4 | 92% (active) | inactive | inactive | inactive | inactive
O=C(c1cccc(-c2noc(C(F)(F)F)n2)c1)N1CCN(c2nsc3ccccc23)CC1 | 81% (active) | 18% | -2 | 90% (active) | inactive | inactive | inactive | inactive
Cc1cc(C(=O)Nc2ccc3c(c2)CCN3C2CCN(Cc3ccc4nsnc4c3)C2)no1 (configuration not stated) | 94% (active) | -1% | -1 | 90% (active) | inactive | inactive | inactive | inactive
